Results from the antibiotic and cytotoxicity screens of Wong et al. (2023).
In all, about 39,000 compounds went through this assay and about 1,500 (3.8%) were called active. This excerpt belongs to a sample that is enriched for actives.

system: HSkMC (human skeletal muscle cells); test: cytotoxicity call (relative viability < 0.9); settings: 10 µM

Structure (SMILES) | cytotoxicity call
CC1CC(OC(=O)c2ccccc2O)CC(C)(C)C1 (stereo not given) | active
CCO[C@@H]1OC(C(=O)N2CCOCC2)=C[C@H](c2coc3ccccc3c2=O)[C@H]1CCCOC(=O)NCCCCCC(=O)NO | inactive
CC1(C)OC(=O)C2(C(=O)O1)[C@@H](c1ccc(-c3cccc(-c4ccc(C(=O)O)cc4)c3)cc1)CC(=O)C[C@H]2c1ccccc1 | inactive
C[C@H](CO)N1C[C@H](C)[C@@H](CN(C)Cc2ccc(C(=O)O)cc2)OCCCC[C@H](C)Oc2ccc(NC(=O)C3CCCCC3)cc2C1=O | inactive
C=CCC[C@H](Cc1ccc(F)cc1)C(=O)OC[C@H](Cc1c[nH]c2ccccc12)NC(=O)[C@H](CC=C)CC(=O)N[C@@H](CO)Cc1ccccc1 | inactive
COCC#Cc1cnc2c(c1)C(=O)N([C@@H](C)CO)C[C@@H](C)[C@@H](CN(C)C(C)=O)O2 | inactive
C[C@@H]1CN([C@@H](C)CO)C(=O)Cc2cc(NC(=O)Nc3cccc4ccccc34)ccc2O[C@@H]1CN(C)C(=O)Nc1cccc2ccccc12 | inactive
COc1ccc(NC(=O)N2C[C@H](O)COC[C@H]3O[C@H](CC(=O)NCc4ccccc4OC)CC[C@@H]32)cc1 | inactive
CCC(=O)N1C[C@]2(CN(C2)S(=O)(=O)C)c2c(n(c3cc(ccc23)OC)C)[C@@H]1CO | inactive
C[C@@H]1CN([C@H](C)CO)C(=O)Cc2cc(NS(C)(=O)=O)ccc2O[C@@H]1CN(C)Cc1ccc(C(F)(F)F)cc1 | inactive
C[C@H](CO)N1C[C@H](C)[C@@H](CN(C)C(=O)Nc2ccc3c(c2)OCO3)Oc2ccc(NC(=O)c3ccncc3)cc2CC1=O | inactive
C[C@@H]1CN([C@@H](C)CO)C(=O)c2cc(NS(=O)(=O)c3cn(C)cn3)ccc2O[C@H]1CN(C)Cc1ccc(C(=O)O)cc1 | inactive
CO[C@H](CN(C)C(=O)c1ccc2c(c1)OCO2)[C@H](C)CN([C@H](C)CO)S(=O)(=O)c1ccc(C)cc1 | inactive
C[C@H](CO)N1C[C@H](C)[C@H](CN(C)Cc2ccc(C(=O)O)cc2)Oc2ccc(NC(=O)CCN3CCOCC3)cc2C1=O | inactive
COc1ccc(cc1)S(=O)(=O)N1C[C@]2(C1)CN([C@@H](CO)c1c2c2ccc(cc2n1C)OC)C(=O)CN(C)C | inactive
C[C@H](CO)N1C[C@H](C)[C@H](CN(C)Cc2ccccc2)OCCCC[C@H](C)Oc2ccc(NC(=O)Nc3ccc(F)cc3)cc2C1=O | inactive
C[C@H]1CN([C@@H](C)CO)C(=O)Cc2cc(NS(=O)(=O)c3ccc(Cl)cc3)ccc2O[C@H]1CN(C)Cc1ccc(Oc2ccccc2)cc1 | active
O=C(CCCCCCC(=O)Nc1ccc([C@H]2C[C@H](c3ccccc3)O[C@H](c3ccc(Oc4ccccc4)cc3)O2)cc1)NO | active
O=C(C[C@H]1C[C@@H]2c3cc(NS(=O)(=O)c4ccc(F)cc4)ccc3O[C@@H]2[C@@H](CO)O1)NCc1cccc(F)c1 | inactive
COc1ccc(NC(=O)N(C)C[C@H]2OCCCC[C@H](C)Oc3ccc(NC(=O)Nc4ccc(F)cc4)cc3C(=O)N([C@H](C)CO)C[C@@H]2C)cc1 | inactive

Structure (SMILES) | cytotoxicity call
Cc1ccc(S(=O)(=O)Nc2ccc3c(c2)C(=O)N([C@H](C)CO)C[C@@H](C)[C@@H](CN(C)Cc2ccc(C(F)(F)F)cc2)OCCCC[C@@H](C)O3)cc1 | inactive
C[C@H]1CN([C@@H](C)CO)C(=O)Cc2cc(NC(=O)Cn3cnnn3)ccc2O[C@@H]1CN(C)C(=O)NC1CCCCC1 | inactive
C[C@H](CO)N1C[C@H](C)[C@@H](CN(C)C(=O)Nc2ccc(F)cc2)OCCCC[C@H](C)Oc2ccc(NC(=O)Cc3ccccc3)cc2C1=O | inactive
CC(C)CC(=O)Nc1cncc(-c2ccc3[nH]nc(-c4nc5cncc(-c6cccc(F)c6)c5[nH]4)c3c2)c1 | active
CC(C)[C@H]1C(=O)N[C@@H](CCCNC(=N)N)C(=O)NCC(=O)N[C@@H](CC(=O)O)C(=O)N[C@H](Cc2ccccc2)C(=O)N1C | inactive
CC1CCC2(OC1)OC1CC3C4CC=C5CC(O)CCC5(C)C4CCC3(C)C1C2C (stereo not given) | inactive
COCCOC(=O)N1C(=O)[C@@]2(c3cc(C#CC4=CCCCC4)ccc31)[C@H](c1ccc(OCCO)cc1)N1[C@H](c3ccccc3)[C@H](c3ccccc3)OC(=O)[C@H]1[C@@H]2C(=O)N1CCc2cc(OC)c(OC)cc2C1 | inactive
C[C@@H]1CN([C@H](C)CO)C(=O)c2cc(NC(=O)Nc3cccc4ccccc34)ccc2O[C@H]1CN(C)Cc1ccc(C(F)(F)F)cc1 | inactive
COc1cccc(C#Cc2ccc3c(c2)O[C@@H](CN(C)C(=O)c2ccccn2)[C@H](C)CN([C@@H](C)CO)S3(=O)=O)c1 | inactive
COc1ccc(NC(=O)Nc2ccc3c(c2)CC(=O)N([C@@H](C)CO)C[C@@H](C)[C@H](CN(C)Cc2ccc(Oc4ccccc4)cc2)O3)cc1 | active
COc1cc2c(NC3CCN(C)CC3)nc(N3CCCN(C)CC3)nc2cc1OCCOCCN(C)C | inactive
C[C@@H]1CN([C@@H](C)CO)S(=O)(=O)c2ccc(C#Cc3ccccc3F)cc2O[C@@H]1CN(C)C(=O)c1ccc2c(c1)OCO2 | inactive
C[C@@H]1CN([C@H](C)CO)C(=O)Cc2cc(NC(=O)c3ccncc3)ccc2O[C@H]1CN(C)Cc1ccc2c(c1)OCO2 | inactive
C[C@@H]1CCCCO[C@@H](CN(C)C(=O)Nc2ccc(C(F)(F)F)cc2)[C@@H](C)CN([C@H](C)CO)C(=O)c2cc(NS(=O)(=O)c3ccc(Cl)cc3)ccc2O1 | inactive
C[C@H](CO)N1C[C@H](C)[C@@H](CN(C)Cc2ccc(Oc3ccccc3)cc2)Oc2c(NC(=O)c3ccc(-c4nccs4)cc3)cccc2C1=O | inactive
C[C@@H]1CN([C@@H](C)CO)C(=O)c2cccc(NC(=O)Nc3ccc(C(F)(F)F)cc3)c2O[C@H]1CN(C)C(=O)Nc1ccc(C(F)(F)F)cc1 | inactive
COc1ccccc1CN(C)C[C@@H]1OCc2ccccc2-c2c(n(C)c3ccccc23)C(=O)N([C@@H](C)CO)C[C@H]1C | inactive
Cl.Cl.O=C1c2c(O)ccc(O)c2C(=O)c2c(NCCNCCO)ccc(NCCNCCO)c21 | active
C[C@@H]1CN([C@@H](C)CO)C(=O)c2cc(NC(=O)Nc3cccc4ccccc34)ccc2O[C@@H](C)CCCCO[C@@H]1CN(C)Cc1ccc2c(c1)OCO2 | inactive
O=C(C[C@H]1C[C@@H]2c3cc(NC(=O)Nc4ccc(C(F)(F)F)cc4)ccc3O[C@@H]2[C@H](CO)O1)NC1CCCCC1 | inactive

Structure (SMILES) | cytotoxicity call
C[C@@H]1CN([C@H](C)CO)C(=O)c2ccccc2-c2ccccc2CO[C@@H]1CN(C)Cc1ccc(Oc2ccccc2)cc1 | inactive
C[C@H]1CN([C@@H](C)CO)C(=O)c2c(c3ccccc3n2C)-c2ccccc2CO[C@H]1CN(C)Cc1ccc(C(F)(F)F)cc1 | inactive
C[C@H](CO)N1C[C@H](C)[C@H](CN(C)C(=O)NC2CCCCC2)Oc2c(NC(=O)Nc3cccc4ccccc34)cccc2C1=O | active
COc1ccc(S(=O)(=O)N(C)C[C@H]2Oc3ccc(NS(=O)(=O)c4cn(C)cn4)cc3CC(=O)N([C@@H](C)CO)C[C@@H]2C)cc1 | inactive
C[C@@H]1CN([C@H](C)CO)C(=O)c2cc(NS(=O)(=O)c3ccc(Cl)cc3)ccc2O[C@@H](C)CCCCO[C@H]1CN(C)C(=O)Nc1ccc(C(F)(F)F)cc1 | active
CCN1CCN(c2ccc(Nc3cc(N(C)C(=O)Nc4c(Cl)c(OC)cc(OC)c4Cl)ncn3)cc2)CC1 | active
COc1ccc(NC(=O)N(C)C[C@@H]2OCCCC[C@@H](C)Oc3ccc(NC(=O)Cc4ccccc4)cc3C(=O)N([C@H](C)CO)C[C@H]2C)cc1 | inactive
CC[C@@H](C)CCCCC(=O)N[C@@H](CCN)C(=O)N[C@H](C(=O)N[C@@H](CCN)C(=O)N[C@H]1CCNC(=O)[C@H]([C@@H](C)O)NC(=O)[C@H](CCN)NC(=O)[C@H](CCN)NC(=O)[C@H](CC(C)C)NC(=O)[C@@H](Cc2ccccc2)NC(=O)[C@@H](CCN)NC1=O)[C@@H](C)O | inactive
C[C@@H]1CCCCO[C@@H](CN(C)S(=O)(=O)c2cccs2)[C@@H](C)CN([C@H](C)CO)C(=O)c2cc(NC(=O)Nc3ccc4c(c3)OCO4)ccc2O1 | inactive
CCCN(C)C[C@H]1OCCCC[C@@H](C)Oc2ccc(NC(=O)Nc3ccc(F)cc3)cc2C(=O)N([C@@H](C)CO)C[C@H]1C | inactive
COc1ccccc1C#Cc1ccc2c(c1)O[C@@H](CN(C)Cc1cccnc1)[C@H](C)CN([C@H](C)CO)S2(=O)=O | active
CCSc1cccc2cccnc12 | inactive
C[C@H](CO)N1C[C@H](C)[C@@H](CN(C)C(=O)NC2CCCCC2)Oc2ccc(NC(=O)Nc3ccc(C(F)(F)F)cc3)cc2CC1=O | inactive
CN1C(=O)c2cc(NC(=O)Cc3cccs3)ccc2OC[C@H]2O[C@H](CC(=O)NCCCN3CCOCC3)CC[C@@H]21 | inactive
O=C(NC1(c2ccccc2)CC1)c1c(CN2CCC(N3CCCCC3)CC2)c(-c2cccc(C(F)(F)F)c2)nc2cc(Br)ccc12 | active
COc1cc([C@@H]2c3cc4c(cc3[C@@H](O[C@@H]3O[C@@H]5CO[C@@H](C)O[C@H]5[C@H](O)[C@H]3O)[C@@H]3COC(=O)[C@@H]23)OCO4)cc(OC)c1O | inactive
C[C@H]1O[C@@H]2[C@H](O[C@@H]1C)N(S(C)(=O)=O)CCN2S(C)(=O)=O | inactive
C[C@H]1CCCCO[C@@H](CN(C)Cc2ccccc2)[C@@H](C)CN([C@@H](C)CO)C(=O)c2cc(NC(=O)Nc3cccc4ccccc34)ccc2O1 | active
C[C@H]1CN([C@@H](C)CO)C(=O)c2cccc(NC(=O)Nc3ccccc3)c2O[C@H]1CN(C)Cc1ccc(Cl)c(Cl)c1 | inactive
CO[C@@H]1CN(C)C(=O)c2cc(NS(=O)(=O)c3ccccc3)ccc2OC[C@@H](C)N(C(=O)NC(C)C)C[C@H]1C | inactive
